SRC2 inh: human SRC2 (NCOA2) inhibition; Q15596; HEK293 GAL4-SRC2 luciferase reporter, luminescence; inhibition, % at 9 µM; actives 0.17% (n = 370,000); AID 651957;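 active = inhibition above the mean inhibition of all tested compounds plus 3 SD, set per campaign, cut at about 52% in these data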
SRC1 inh: inhibitors of human steroid receptor coactivator 1 (SRC1). AID 588354. HEK293 GAL4-SRC1 luciferase reporter, luminescence. actives 0.12% (n = 360,000). inhibition, % at 3.6 µM;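 active = inhibition above the campaign mean plus 3 SD, with each screening campaign given its own cutoff, cut at about 60% in these data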
Gli-Sufu antag: blocks Gli-Sufu signaling in a luciferase reporter; AID 588413; inhibition, % at 5 µM; actives 0.74% (n = 340,000); Sufu-KO-LIGHT fibroblasts, Gli luciferase reporter luminescence;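 active = inhibition above about 55%, limit read from the data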
LRH-1 inv ag: suppresses constitutive activity of human LRH-1. O00482. HEK293T StAR-luciferase reporter, LRH-1 transfected, 24 h. inhibition, % at 3.6 µM. actives 0.13% (n = 360,000). AID 602396;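 active = inhibition above the mean inhibition of all tested compounds plus 3 SD, cut at about 73% in these data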
Target sequence (O00482 whole entry, looked up): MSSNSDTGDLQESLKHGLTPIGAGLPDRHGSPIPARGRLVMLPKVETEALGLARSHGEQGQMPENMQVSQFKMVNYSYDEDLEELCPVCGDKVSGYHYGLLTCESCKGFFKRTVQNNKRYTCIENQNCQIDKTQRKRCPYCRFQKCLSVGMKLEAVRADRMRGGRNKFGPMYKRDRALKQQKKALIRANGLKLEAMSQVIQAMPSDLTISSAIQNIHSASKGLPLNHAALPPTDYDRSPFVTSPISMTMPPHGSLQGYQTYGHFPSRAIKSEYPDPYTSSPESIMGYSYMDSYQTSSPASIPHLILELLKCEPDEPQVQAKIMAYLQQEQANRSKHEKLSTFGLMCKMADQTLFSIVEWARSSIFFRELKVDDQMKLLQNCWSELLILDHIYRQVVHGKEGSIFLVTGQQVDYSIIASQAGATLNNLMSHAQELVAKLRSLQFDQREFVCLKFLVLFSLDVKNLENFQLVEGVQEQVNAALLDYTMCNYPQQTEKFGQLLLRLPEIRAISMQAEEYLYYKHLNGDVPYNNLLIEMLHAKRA
SRC3 inh: inhibitors of human steroid receptor coactivator 3 (SRC3). Q9Y6Q9. HEK293 GAL4-SRC3 luciferase reporter, luminescence. inhibition, % at 3.6 µM. actives 0.17% (n = 360,000). AID 588352;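 active = inhibition above a per-campaign cutoff, the mean of all compounds plus 3 SD, cut at about 60% in these data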;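 also: higher means less SRC3-driven luciferase light from the GAL4 reporter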
COUP-TFII inh: blocks human COUP-TFII nuclear receptor. inhibition, % at 8.6 µM. P24468. actives 0.7% (n = 370,000). HEK293T NGFI-A luciferase reporter, luminescence;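 active = inhibition above a per-plate cutoff, mean inhibition of test wells between control levels plus 3 SD, cut at about 38% in these data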;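 also: cells cotransfected with COUP-TFII expression vector driving the NGFI-A reporter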
Gli-Sufu confirm: confirmation of Gli-SUFU pathway antagonists. shares compounds with Gli-Sufu antag. inhibition, % at 5 µM. actives 40% (n = 2,500). Sufu-KO-LIGHT cells, Gli luciferase reporter, luminescence. AID 602428;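 active = mean inhibition at 5 µM reaching about 45%, limit read from the data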
Gli cytotox: cytotoxicity counter-screen for Gli-SUFU antagonists. shares compounds with Gli-Sufu antag. Sufu-KO-LIGHT cells cytotoxicity, ATP luminescence. cytotoxicity, % at 5 µM. actives 32% (n = 2,500);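 active = mean cytotoxicity at 5 µM above about 25%, limit read from the data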;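 also: cells exposed to compound overnight for roughly 16 to 18 hours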
Wnt3a counter: Wnt3a reporter inhibition counter-screen. shares compounds with Gli-Sufu antag. Wnt-LIGHT cells, Wnt3a-driven luciferase reporter, luminescence. actives 20% (n = 2,500). AID 651995. inhibition, % at 6.25 µM;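 active = mean inhibition above about 25%, limit read from the data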
Gal4-VP16 ctr: inhibits VP16 reporter, flagging COUP-TFII antagonist hits | HEK293 Gal4-VP16 luciferase reporter, luminescence | AID 687007 | actives 25% (n = 2,500) | shares compounds with COUP-TFII inh | inhibition, % at 8.5 µM; in the data active = inhibition above about 13%
COUP-TFII conf: confirmation of human COUP-TFII (NR2F2) inhibitors. shares compounds with COUP-TFII inh. HEK293 NGFI-A luciferase reporter, luminescence. inhibition, % at 8.5 µM. actives 45% (n = 2,500). AID 687008;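 active = mean inhibition over three repeats above a set limit taken from the earlier primary screen, cut at about 38% in these data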
Each line names hits and unclear results; the compound was inactive in the other large screens (follow-up assays come after a bar, where shown). An excerpt weighted towards active compounds, which were near 1.3% of everything screened.

Cc1ccc(NC(=O)COc2ccccc2C(N)=O)cc1S(=O)(=O)N1CCCCCC1	COUP-TFII inh 60 | Gli-Sufu confirm 48 | Gli cytotox 28 | Wnt3a counter inactive | Gal4-VP16 ctr inactive | COUP-TFII conf 46
Cc1nn(C)cc1CN1CCCC(C(=O)c2ccc(-c3ccccc3)cc2)C1 (stereo unspecified)	none | Gli-Sufu confirm inactive | Gli cytotox inactive | Wnt3a counter inactive
C=CCN(C)C(C#Cc1ccccc1)c1ccccc1C(F)(F)F (stereo unspecified)	none (no result: SRC2 inh, SRC1 inh, Gli-Sufu antag, LRH-1 inv ag, SRC3 inh)
COC(=O)[C@]12C[C@H](CC(=O)N3CCCC3)C(=O)N(CCC3=CCCCC3)C1=C[C@H](C(C)C)O[C@@H]2C1CC1	none (no result: SRC1 inh, Gli-Sufu antag, LRH-1 inv ag, SRC3 inh)
Cn1cc(CNCc2ccc(OC(F)(F)F)cc2)c(-c2ccc3c(c2)OCCO3)n1	Gli-Sufu antag 60, COUP-TFII inh 48 | Gli-Sufu confirm 63 | Gli cytotox 36 | Wnt3a counter 26 | Gal4-VP16 ctr inactive | COUP-TFII conf 40
O=C(Nc1ccncc1)c1cccc(S(=O)(=O)N2CCc3ccccc32)c1	Gli-Sufu antag 56, COUP-TFII inh 61 | Gli-Sufu confirm 55 | Gli cytotox inactive | Wnt3a counter 40 | Gal4-VP16 ctr inactive | COUP-TFII conf 45
O=C(N=C1N(CC2CC2)CC2(C=C3CCCCC3n3c(=O)n(-c4ccccc4)c(=O)n32)N1C(=O)OCc1ccccc1)c1ccccc1 (stereo unspecified)	none (no result: SRC1 inh, Gli-Sufu antag, LRH-1 inv ag, SRC3 inh)
O=C(OC(c1ccccc1)c1nccc2ccccc12)c1ccccc1 (stereo unspecified)	SRC2 inh 61, SRC1 inh 67, Gli-Sufu antag 65, LRH-1 inv ag 76, SRC3 inh 70, COUP-TFII inh 81 | Gli-Sufu confirm 79 | Gli cytotox 28 | Wnt3a counter 92 | Gal4-VP16 ctr 53 | COUP-TFII conf 87
Cc1cc(Cl)c(S(=O)(=O)NC(C(=O)O)C(C)C)cc1OCC(=O)NC1CCCCC1 (stereo unspecified)	none
COc1cc(SC)ccc1C(=O)Nc1ccc(Br)cn1	none
CCc1cccc(CC)c1NC(=S)/C(=C(\[O-])c1ccc(Cl)s1)[n+]1ccccc1	none | Gli-Sufu confirm inactive | Gli cytotox inactive | Wnt3a counter inactive
CCOC(=O)[C@]12CCCCC/C=C\1N(Cc1ccc(OC)cc1)C(=O)[C@H]2CC(=O)NCc1ccc(OC)c(OC)c1	none (no result: SRC1 inh, Gli-Sufu antag, LRH-1 inv ag, SRC3 inh)
CCOc1ccc(NS(=O)(=O)c2cccc(C(=O)N3CCN(C/C=C/c4ccccc4)CC3)c2)cc1	none | Gli-Sufu confirm inactive | Gli cytotox inactive | Wnt3a counter inactive
CCOC(=O)N1CCN(c2cc(=O)n(-c3ccccc3Cl)c(=O)[nH]2)CC1	none | Gli-Sufu confirm inactive | Gli cytotox inactive | Wnt3a counter inactive
CCc1ccc(OC)c(S(=O)(=O)Nc2ccc(Cc3ccncc3)cc2)c1	Gli-Sufu antag 57, COUP-TFII inh 64 | Gli-Sufu confirm 58 | Gli cytotox 44 | Wnt3a counter 29 | Gal4-VP16 ctr inactive | COUP-TFII conf inactive
CN(CCOc1ccc(Cl)cc1)C(=O)c1cccc(S(=O)(=O)N2CCN(c3ccccc3)CC2)c1	COUP-TFII inh 59 | Gli-Sufu confirm 58 | Gli cytotox 34 | Wnt3a counter inactive | Gal4-VP16 ctr inactive | COUP-TFII conf 44
Cc1cccc(OCCC(=O)Nc2ccc(C)c(S(=O)(=O)N3CCCCC3)c2)c1	Gli-Sufu antag 62, COUP-TFII inh 38 | Gli-Sufu confirm inactive | Gli cytotox inactive | Wnt3a counter inactive | Gal4-VP16 ctr inactive | COUP-TFII conf inactive
COc1ccc(CN(C)C(C#Cc2ccccc2)Cc2ccccc2)c(OC)c1 (stereo unspecified)	none (no result: SRC1 inh, Gli-Sufu antag, LRH-1 inv ag, SRC3 inh)
COc1ccc(C(=O)NC2CCCc3c2cnn3-c2ccccc2F)cc1OC (stereo unspecified)	Gli-Sufu antag 56, COUP-TFII inh 50 | Gli-Sufu confirm inactive | Gli cytotox inactive | Wnt3a counter inactive | Gal4-VP16 ctr inactive | COUP-TFII conf 49
O=C(COc1ccccc1)Nc1nnc(S(=O)(=O)N2CCCCC2)s1	none | Gli-Sufu confirm inactive | Gli cytotox inactive | Wnt3a counter inactive
O=C(c1cccc(F)c1F)N1CCCC(c2nc(-c3cccs3)no2)C1 (stereo unspecified)	none (no result: SRC1 inh, Gli-Sufu antag, LRH-1 inv ag, SRC3 inh)
CC(=O)c1cn(CCOc2cc(C)ccc2C)c2ccccc12	Gli-Sufu antag 68, COUP-TFII inh 55 | Gli-Sufu confirm 64 | Gli cytotox inactive | Wnt3a counter 46 | Gal4-VP16 ctr 18 | COUP-TFII conf 63
CCOc1ccc(OCc2ccc(C(=O)NN=Cc3ccc[nH]3)cc2)cc1	Gli-Sufu antag 80, LRH-1 inv ag 86, COUP-TFII inh 73 | Gli-Sufu confirm 80 | Gli cytotox inactive | Wnt3a counter inactive | Gal4-VP16 ctr inactive | COUP-TFII conf 71
COc1ccccc1CN(Cc1nc2ccccc2c(=O)[nH]1)S(=O)(=O)c1ccc(C)cc1	none (no result: SRC1 inh, LRH-1 inv ag, SRC3 inh) | Gli-Sufu confirm inactive | Gli cytotox inactive | Wnt3a counter inactive
COc1ccc2c(c1)/C(=C\c1cccc(/C=C3/C(=O)Nc4ccc(OC)cc43)n1)C(=O)N2	SRC2 inh 55, COUP-TFII inh 70 | Gal4-VP16 ctr 75 | COUP-TFII conf 95
CN(C)CCCNS(=O)(=O)c1ccc(N2CCN(Cc3ccc4c(c3)OCO4)CC2)c([N+](=O)[O-])c1	COUP-TFII inh 40 | Gli-Sufu confirm inactive | Gli cytotox inactive | Wnt3a counter inactive | Gal4-VP16 ctr inactive | COUP-TFII conf inactive
Cc1ccc(S(=O)(=O)NCc2ccc(C(=O)N3CCN(Cc4ccccc4)CC3)cc2)cc1	COUP-TFII inh 48 | Gal4-VP16 ctr inactive | COUP-TFII conf inactive
O=C(Nc1ccc(Br)cc1)c1ccc(F)c(S(=O)(=O)NCc2cccs2)c1	COUP-TFII inh 72 | Gli-Sufu confirm 52 | Gli cytotox 43 | Wnt3a counter inactive | Gal4-VP16 ctr inactive | COUP-TFII conf 56
CN(CCc1ccccn1)C(=O)Cn1nc(-c2ccccc2)ccc1=O	none (no result: SRC1 inh, Gli-Sufu antag, LRH-1 inv ag, SRC3 inh)
Cc1nnsc1C(=O)NC1CCCc2c1cnn2-c1ccc(C(C)(C)C)cc1 (stereo unspecified)	Gli-Sufu antag 62, COUP-TFII inh 65 | Gli-Sufu confirm 59 | Gli cytotox 53 | Wnt3a counter inactive | Gal4-VP16 ctr inactive | COUP-TFII conf 66
CCOc1ccc(N=C(NN)c2ccc3ccccc3n2)cc1	Gli-Sufu antag 64, COUP-TFII inh 40 | Gli-Sufu confirm 73 | Gli cytotox inactive | Wnt3a counter 81 | Gal4-VP16 ctr inactive | COUP-TFII conf inactive

From PubChem BioAssay
